This note sets out measurements from PubChem BioAssay.

Active and inactive are the calls of the source.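 Rule for the calls, unless noted: active = mean z-score across replicates of 1.96 or higher in either the MELAS or the Rieske mutant cell line; inactive = the rest.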

Assay [1] can be described thus: survival rescue of mitochondrial mutant cells in low glucose, primary screen, MELAS cybrids, Rieske KO mouse fibroblasts, CellTiter-Glo (AID 1508586).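 Note: test concentration not given here; z relative to plate mean and SD of compound and empty wells.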 For orientation: ATP-based viability assays read luminescence as a measure of living cells.
Assay [2] in a line: viability rescue of complex I mutant cybrids, primary screen, cell-based, galactose medium, ATP luminescence (AID 1645843;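 active = z-score of at least 1.8 in each of two replicates, scored against plate mean and spread of sample wells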;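 note: positive z means more ATP and so rescue of galactose-driven cybrid death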). Conditions: complex I mutant cybrid cells, 72 h, stronger effect = higher value.
Setting [3] is: MELAS cybrid survival, CellTiter-Glo 48 h, stronger effect = higher value.
[4] abbreviates: Rieske KO mouse fibroblast survival, CellTiter-Glo 72 h.

For the molecule `CC(C)OCCNC1CCc2c(c(C(=O)N(C)Cc3ccccc3)nn2C)C1` (centres undefined), the z-score in assay [1] (setting [3]) is 0.055 (inactive); in assay [1] (setting [4]) it was -0.804; in assay [2] it was 0.48 (inactive).
With `CCn1nc(C(=O)N(C)Cc2ccco2)c2c1CCC(N(C)Cc1ccon1)C2` (centres undefined), the z-score in assay [1] (setting [3]) was -0.655 (inactive); in assay [1] (setting [4]), -0.252; in assay [2] it was -1.03 (inactive).
`O=C(NCc1cccc(F)c1)N[C@H]1C[C@H]2C(=O)N[C@@H](COCc3ccccc3)C(=O)N2C1`: the z-score is 0.777 (inactive) in assay [1] (setting [3]), -0.345 in assay [1] (setting [4]) and -0.285 (inactive) in assay [2].
As for `O=C(c1nn(Cc2ccncc2)c2c1CN(Cc1ccsc1)CC2)N1CCCC1`, the z-score is -0.1 (inactive) in assay [1] (setting [3]), 0.631 in assay [1] (setting [4]) and 0.36 (inactive) in assay [2].
Turning to `CCN1C(=O)N(C)C(=O)C12CCN(Cc1ccc(Oc3ncccn3)cc1)CC2`, the values for the z-score in assay [1] (setting [3]), in assay [1] (setting [4]) and in assay [2] were 0.0802 (inactive), -0.536 and 1.74 (inactive), respectively.
Take `CCn1cc(CN2CCN3C(=O)[C@@H]4C[C@@H](O)CN4C(=O)[C@H]3C2)c(C)n1`: the values for the z-score in assay [1] (setting [3]), in assay [1] (setting [4]) and in assay [2] were -0.258 (inactive), -0.193 and -0.705 (inactive), respectively.
For `Cc1nc(CN(C)C2CCc3c(c(C(=O)N(C)C)nn3CC3CCCCC3)C2)cs1` (centres undefined) the same measures were -0.264 (inactive), -0.141 and 0.725 (inactive).
Turning to `CCc1nc(CNc2cc(C(=O)NCc3ccccn3)cc(S(=O)(=O)N3CCCC3)c2)c(C)[nH]1`, the z-score in assay [1] (setting [3]) is -0.302 (inactive); in assay [1] (setting [4]), -0.597; in assay [2], 0.97 (inactive).
On the same counts, the results for `Cn1c2c(cc(-c3ccc(OC(F)(F)F)cc3)c1=O)CN(C(=O)C1CC(=O)c3ccccc31)CC2` (centres undefined) are 0.0877 (inactive), 0.643 and 0.305 (inactive).
Turning to `CN1CC(=O)N2CCN(C(=O)NCc3ccccc3)C[C@@H]2C1=O`, the z-score in assay [1] (setting [3]) is -0.0344 (inactive); in assay [1] (setting [4]), -0.297; in assay [2] it was -0.795 (inactive).
For `CC(C)CN1C[C@@H](CN2CCOCC2)C[C@@H](C(=O)N2CCCC2)C1`, the z-score in assay [1] (setting [3]) was -0.0982 (inactive); in assay [1] (setting [4]), -0.607; in assay [2], -0.485 (inactive).
For `CCN1C(=O)N(Cc2cccc(OC)c2)C(=O)C12CCN(CC1CC=CCC1)CC2` (centres undefined), the figures for the z-score in assay [1] (setting [3]), in assay [1] (setting [4]) and in assay [2] were -0.681 (inactive), -0.854 and -0.435 (inactive), respectively.
With `COC(=O)c1c(NC(=O)c2ccoc2)c2cc(NC3CCSCC3)cnc2n1CC(C)C`, the z-score in assay [1] (setting [3]) is -0.463 (inactive); in assay [1] (setting [4]), -0.31; in assay [2], 0.98 (inactive).
On to `COCCn1c(C(=O)OC)c(NC(=O)Cc2ccccc2)c2cc(NC(C)CCO)cnc21` (centres undefined), for which the z-score in assay [1] (setting [3]) is -0.113 (inactive); in assay [1] (setting [4]), 0.262; in assay [2], -0.97 (inactive).
On the same counts, the results for `COc1ccc(CN2C(=O)N(C)C3(CCN(Cc4nc(-c5ccccc5)cs4)CC3)C2=O)cc1` are -0.259 (inactive), -0.0505 and -0.2 (inactive).
For `CCn1nc(C(=O)N2CCCCC2)c2c1CCC(NCc1ccc3c(c1)OCO3)C2` (centres undefined) the same measures were -0.251 (inactive), 0.426 and -1.14 (inactive).
With `Cn1nc(C(=O)N2CCCCCC2)c2c1CCC(NCc1ccc(C(F)(F)F)cc1)C2` (centres undefined), the z-score in assay [1] (setting [3]) was -0.174 (inactive); in assay [1] (setting [4]), -0.22; in assay [2] it was 1.12 (inactive).
Consider `O=C(C1COc2ccccc2C1)N1CC(=O)N(C2CCCCC2)CC(OCc2ccccn2)C1` (centres undefined), for which the z-score in assay [1] (setting [3]) is 0.04 (inactive); in assay [1] (setting [4]), -1.17; in assay [2] it was 2.08 (inactive).
With `CCOC(=O)c1csc(CCNC2CCc3c(c(C(=O)N4CCc5ccccc5C4)nn3C)C2)n1` (centres undefined), the figures for the z-score in assay [1] (setting [3]), in assay [1] (setting [4]) and in assay [2] were -0.249 (inactive), 0.117 and -1.24 (inactive), respectively.
On the same counts, the results for `CCCc1c(C(=O)N[C@H]2C[C@H]3C(=O)N[C@H](Cc4ccc(O)cc4)C(=O)N3C2)cnn1-c1ccccc1` are -0.275 (inactive), -0.357 and -1.02 (inactive).
Consider `CN1C(=O)N(Cc2ccccc2)C2(CCN(Cc3nc4ccccc4n3C)CC2)C1=O`, for which the z-score in assay [1] (setting [3]) was 0.0463 (inactive); in assay [1] (setting [4]), -0.298; in assay [2] it was -0.11 (inactive).
On the same counts, the results for `CCN1CCCC1CNC(=O)c1nn(CCOC)c2c1CN(Cc1c(C)nc3sccn13)CC2` (centres undefined) are 0.286 (inactive), -0.16 and -0.87 (inactive).
For the molecule `COCCN1C(=O)N(C(C)C)C(=O)C12CCN(Cc1c(F)cccc1Cl)CC2`, the z-score in assay [1] (setting [3]) was -0.424 (inactive); in assay [1] (setting [4]), -0.375; in assay [2], 2.07 (inactive).
Turning to `CC(C)CN1CC(OCc2cccc(F)c2)CN(C(=O)c2cccc(N3CCNC3=O)c2)CC1=O` (centres undefined), the z-score was -0.284 (inactive) in assay [1] (setting [3]), -0.354 in assay [1] (setting [4]) and 0.795 (inactive) in assay [2].
With `CC(C)CN1CC(OCc2cccc(F)c2)CN(Cc2cccn2-c2ncccn2)CC1=O` (centres undefined), the z-score in assay [1] (setting [3]) is -0.291 (inactive); in assay [1] (setting [4]) it was -0.624; in assay [2] it was 0.085 (inactive).
Regarding `CC(C)CNC(=O)[C@H]1CNC[C@@H](CN2CCOCC2)C1`, the z-score was 0.0168 (inactive) in assay [1] (setting [3]), 0.121 in assay [1] (setting [4]) and -0.045 (inactive) in assay [2].
For `CCCCNC(=O)[C@@H]1C[C@H](CN2CCOCC2)CN(Cc2ccc(O)cc2)C1` the same measures were 1.06 (inactive), -0.315 and 0.115 (inactive).
On the same counts, the results for `CC(C)[C@@H]1NC(=O)[C@@H]2C[C@H](NC(=O)c3cccc(Cl)c3)CN2C1=O` are 9 (active), -0.848 and -0.675 (inactive).
